Pf growth 48h: inhibits P. falciparum growth in the first generation, 48 h | Potency, µM (series often up to 28.7 µM), for inactives: at the top dose activity change, negative = inhibition, most hits filed as inhibitors | 5.9% of 310,000 active | P. falciparum luciferase growth in erythrocytes, 48 h; further: potency means the concentration at half of the fitted maximal effect; on the % scale 0 is the no-effect control and ±100 the full control effect
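Firefly luciferase activity from engineered P. falciparum reports growth; inhibitors lower the luminescent signal. Cultures contained 2% hematocrit erythrocytes at 0.1% final parasitemia.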
CHX counter: affects cycloheximide protein synthesis inhibition readout, counter-screen; cell reporter, cycloheximide protein synthesis inhibition counterscreen; 12% of 300,000 active; max response, %; in the data active means max response mostly above about 13%, no sharp cut-off; inactive means mostly below about 14%; further: read at 38.3 µM for the half of the compounds with a filed dose; 0% is about no effect
Giardia FBPA inh: Giardia lamblia aldolase inhibition; A8B2U2; purified Giardia FBPA; Potency, µM (titrated, usually from 59.6 µM), without a hit: top-dose activity, negative = inhibition, most hits filed as inhibitors; 0.71% of 290,000 active; AID 2451; further: potency means the concentration at half of the fitted maximal effect; on the % scale 0 is the no-effect control and ±100 the full control effect; nearly all actives have a fitted effect of over 55% in size
Target sequence (A8B2U2 whole entry, looked up): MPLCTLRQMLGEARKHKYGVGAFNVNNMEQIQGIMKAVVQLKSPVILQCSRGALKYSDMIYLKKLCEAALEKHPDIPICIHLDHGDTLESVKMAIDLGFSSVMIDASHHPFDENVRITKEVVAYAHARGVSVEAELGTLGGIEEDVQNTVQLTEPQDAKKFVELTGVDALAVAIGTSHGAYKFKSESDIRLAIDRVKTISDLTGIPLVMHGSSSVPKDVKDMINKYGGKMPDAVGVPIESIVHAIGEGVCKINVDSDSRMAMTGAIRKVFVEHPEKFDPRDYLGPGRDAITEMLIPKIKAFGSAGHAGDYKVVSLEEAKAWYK
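40 nM FBPA preincubated 10 min at RT with compound (up to 57.5 uM final), then substrate plus GAPDH/TPI/NAD/arsenate coupling and diaphorase/resazurin added. Fluorescence read after 20 min at RT, 525/598 nm.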
Pf growth 96h: P. falciparum growth inhibition at 96 hour, primary screen for plastid delayed-death inhibitors | P. falciparum luciferase reporter growth, 96 h | Potency, µM (doses to about 28.7 µM), for inactives: at the highest dose activity change, negative = inhibition, actives largely listed as inhibitors | 6.9% of 320,000 active | AID 504834; further: potency means the concentration at half of the fitted maximal effect; on the % scale 0 is the no-effect control and ±100 the full control effect
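Plates of compound plus infected erythrocytes (2% hematocrit, 0.05% parasitemia final) incubate 96 hours, 37 C, 5% CO2. Detection reagent added; reduced luminescence from the parasites' luciferase reporter flags inhibition.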
NS1 function inh: influenza NS1 inhibition; 0.4% of 270,000 active; AID 2326; Potency, µM (highest dose often 46.1 µM), inactives show at the highest dose activity, positive = more growth; calls by dose curve; further: potency means the concentration at half of the fitted maximal effect; actives are rising curves; nearly all actives have a fitted effect of over 50% in size
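OD600 was taken as the measure of yeast growth restored by compound in an NS1-expressing S. cerevisiae strain. Cells had been washed out of glucose medium and diluted 1:100 into galactose -URA medium, pH 6.0.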
Shiga toxin inh: Shiga toxin inhibition; Vero cells, Shiga toxin protein synthesis inhibition reporter; inhibition, % at 38.7 µM; 9.2% of 290,000 active; AID 2315; in the data active means inhibition mostly above about 28%, no sharp cut-off; inactive means mostly below about 43%; further: 0% is about no effect
* = called active by the depositor; [ ] = another dose, or the depositor's remark. Only some compounds are listed: those with a hit (about 21% of all), similar ones and a draw of the others. Unless noted, the call rests on the fitted dose curve; in most records, active means well fitted curve in the direction sought with a large enough effect; inconclusive means small, poorly fitted or top-dose-only effect, or another doubt; inactive means no such curve, though single readings can be large; an effect the other way counts as inactive or inconclusive.

What do the screens show for `COc1ccccc1-n1ccnc1SCC(=O)NCC1CCCO1` (centres undefined)?
Pf growth 48h: 20%; CHX counter: -3; Giardia FBPA inh: -2%; Pf growth 96h: inconclusive; NS1 function inh: 0%; Shiga toxin inh: 20

Results for CC1(c2cccc3ccccc23)NC(=O)N(CC(=O)NC2CCS(=O)(=O)C2)C1=O (centres undefined) ?
Pf growth 48h: 5%; CHX counter: -4; Giardia FBPA inh: 5%; Pf growth 96h: -30%; NS1 function inh: -9%; Shiga toxin inh: -5

How did Cc1cccc(C(=O)Nc2ccc3c(c2)ncn3C)c1 do in these assays?
Pf growth 48h: 219%; CHX counter: 51*; Giardia FBPA inh: 5%; Pf growth 96h: 279%; NS1 function inh: -4%; Shiga toxin inh: 69*

How did C=CCc1cc(Cl)ccc1OCCCn1ccnc1 do in these assays?
Pf growth 48h: inconclusive; CHX counter: 1; Giardia FBPA inh: inconclusive; Pf growth 96h: inconclusive; NS1 function inh: -46%; Shiga toxin inh: -13

What do the screens show for `CC/C(=N\NC(=O)c1cc(C)nc2ccccc12)c1ccc(C)s1`?
Pf growth 48h: -4%; CHX counter: -2; Giardia FBPA inh: -1%; Pf growth 96h: 0%; NS1 function inh: 11%; Shiga toxin inh: -5

Results for CCCc1ccc(C(=O)NNc2cccc(C)c2)cc1 ?
Pf growth 48h: 30%; CHX counter: 29*; Giardia FBPA inh: 0%; Pf growth 96h: inconclusive; NS1 function inh: -61%; Shiga toxin inh: 46*

What do the screens show for `O=C1CC[C@@H](CN(Cc2ccccn2)Cc2nc(Cc3cccc(C(F)(F)F)c3)no2)N1`?
Pf growth 48h: -4%; CHX counter: -2; Giardia FBPA inh: -7%; Pf growth 96h: 26%; NS1 function inh: -3%; Shiga toxin inh: -12

What do the screens show for `Cc1nc(-c2ccc(Cl)cc2)sc1C1(C)CC(c2ccc(C#N)cc2)=NO1` (centres undefined)?
Pf growth 48h: -1%; CHX counter: 1; Giardia FBPA inh: -1%; Pf growth 96h: 72%; NS1 function inh: -1%; Shiga toxin inh: 14

Results for CCN(CC)CCNC(=O)c1ccc2c(c1NCCO)C(=O)c1ccccc1C2=O ?
Pf growth 48h: 2.6µM*; CHX counter: 17; Giardia FBPA inh: inconclusive; Pf growth 96h: 4.7µM*; NS1 function inh: 7%; Shiga toxin inh: 40*

How did CCCS(=O)(=O)c1c(S(=O)(=O)CCC)c2c(N)cccn2c1C(=O)c1ccc(Br)cc1 do in these assays?
Pf growth 48h: 12µM*; CHX counter: 0; Giardia FBPA inh: inconclusive; Pf growth 96h: -24%; NS1 function inh: inconclusive; Shiga toxin inh: -4

Results for CC1(C(=O)O)COC(c2ccc(Cl)cc2)OC1 (centres undefined) ?
Pf growth 48h: 2.9µM*; CHX counter: -1; Giardia FBPA inh: 3%; Pf growth 96h: 7%; NS1 function inh: 6%; Shiga toxin inh: -4

How did CCOC(=O)C(=O)N(CC)C1CCS(=O)(=O)C1 (centres undefined) do in these assays?
Pf growth 48h: 54%; CHX counter: 8.9*; Giardia FBPA inh: 0%; Pf growth 96h: 45%; NS1 function inh: -2%; Shiga toxin inh: 10

How did COC(=O)CC1c2ccccc2C=C(C2CC2)N1C(=O)OC (centres undefined) do in these assays?
Giardia FBPA inh: 0%

How did O=c1cnc2cnc(Oc3cccc(Cl)c3)nc2n1C1CC1 do in these assays?
Giardia FBPA inh: 3%

What do the screens show for `Nc1nonc1C(=O)N/N=C/c1cc(Br)ccc1O`?
Pf growth 48h: 4.1µM*; CHX counter: 32*; Giardia FBPA inh: 0%; Pf growth 96h: 13%; NS1 function inh: 0%; Shiga toxin inh: 82*

What do the screens show for `CCCc1nnc(SCC(=O)NC2CCCC2)n1CCOC`?
Pf growth 48h: -2%; CHX counter: -5; Giardia FBPA inh: 5%; Pf growth 96h: 1%; NS1 function inh: -5%; Shiga toxin inh: 22

What do the screens show for `Cc1nnc(NCCc2ccccc2)c2ccccc12`?
Pf growth 48h: 115%; CHX counter: 42*; Giardia FBPA inh: 3%; Pf growth 96h: 34%; NS1 function inh: -6%; Shiga toxin inh: 132*

What do the screens show for `Nc1nn2cc(-c3ccccc3)nc2c2ccccc12`?
Pf growth 48h: inactive; CHX counter: 30*; Giardia FBPA inh: -7%; Pf growth 96h: 259%; Shiga toxin inh: 70*

Results for O=C(O)CCCN1CCCCC1 ?
NS1 function inh: -8%

How did CCN(CC)Cc1nc2c(c(=O)[nH]1)C(CC)(CC)Cc1ccccc1-2 do in these assays?
Pf growth 48h: 9.3µM*; CHX counter: -2; Giardia FBPA inh: 0%; Pf growth 96h: -140%; NS1 function inh: 14%; Shiga toxin inh: -3

What do the screens show for `O=C(Nc1nc2c(s1)CCc1ccccc1-2)c1ccco1`?
Pf growth 48h: inconclusive; CHX counter: 50*; Giardia FBPA inh: inconclusive; Pf growth 96h: inconclusive; NS1 function inh: -98%; Shiga toxin inh: 81*

How did CCN(CC(=O)NCc1ccc(F)cc1)C(=O)C(C)Oc1cccc(Cl)c1 (centres undefined) do in these assays?
Pf growth 48h: -22%; Pf growth 96h: -20%

How did CCCCC[C@H](O)/C=C/[C@@H]1[C@H](C/C=C\CCCC(=O)O)[C@@H](O)C[C@H]1O do in these assays?
Giardia FBPA inh: 1%

How did Oc1ccc(-c2n[nH]c(=S)n2-c2ccc3c(c2)OCCO3)c(O)c1 do in these assays?
Pf growth 48h: 0.41µM*; CHX counter: 17*; Giardia FBPA inh: 0%; Pf growth 96h: 0.066µM*; NS1 function inh: inconclusive; Shiga toxin inh: 35*

What do the screens show for `Cc1c(C)c2c(OCC(=O)N3CCC(C(N)=O)CC3)cc3c(c2oc1=O)CCC(C)(C)O3`?
Pf growth 48h: inconclusive; CHX counter: 2; Giardia FBPA inh: 5%; Pf growth 96h: inconclusive; NS1 function inh: -7%; Shiga toxin inh: -4

What do the screens show for `CN(Cc1ccco1)c1ncncc1-c1cccc(NS(C)(=O)=O)c1`?
Giardia FBPA inh: -2%

What do the screens show for `Cc1ccc(-c2nn(-c3ccccc3)cc2/C=N/NC(=O)CSc2nnc(C)n2-c2ccccc2)cc1`?
Pf growth 48h: inconclusive; CHX counter: 36*; Giardia FBPA inh: 1%; Pf growth 96h: -3%; NS1 function inh: 24%; Shiga toxin inh: 54*

How did Cc1ccnc(SCCn2c(N3CCC(C)CC3)nc3c2c(=O)n(C)c(=O)n3C)n1 do in these assays?
NS1 function inh: -11%

Results for O=S(=O)(c1ccccc1)N1CCC[C@@]2(CCN(Cc3cc(C(F)(F)F)cc(C(F)(F)F)c3)C2)C1 ?
Giardia FBPA inh: -2%

What do the screens show for `O=C(Nc1cccc(-n2cnnn2)c1)c1cc(Cl)nc(Cl)c1`?
Pf growth 48h: 9.3µM*; CHX counter: -3; Giardia FBPA inh: 5%; Pf growth 96h: 4.7µM*; NS1 function inh: 8%; Shiga toxin inh: 2
